Reference: PubChem BioAssay (NCI)
About 83,000 compounds went through this panel and 20% of them were active in at least one assay; those are over-represented in the sample as a whole.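 Cell lines were cultured in 96-well plates, exposed to a single compound concentration, and assessed for percent growth 48 hours later.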 A number with no mark means an inactive call. Calls of active or inactive are those of the source. The calls were made as follows: active = growth percent below 10; inactive = the rest.

How the values were obtained:
Experiment in all cases: NCI-60 one-dose screen, 48 h (100 = growth as untreated, 0 = no growth, -100 = all killed)
Conditions in all cases: 10 µM unless noted
NCI-H23 lung = system: NCI-H23 lung
NCI-H226 lung = system: NCI-H226 lung
NCI-H322M lung = system: NCI-H322M lung
HOP-62 NSCLC = system: HOP-62 NSCLC
NCI-H460 lung = system: NCI-H460 lung
HOP-92 NSCLC = system: HOP-92 NSCLC
NCI-H522 lung = system: NCI-H522 lung
A549/ATCC NSCLC = system: A549/ATCC NSCLC
786-0 renal = system: 786-0 renal
COLO 205 colon = system: COLO 205 colon

SMILES | growth (NCI-H23 lung) | growth (NCI-H226 lung) | growth (NCI-H322M lung) | growth (HOP-62 NSCLC) | growth (NCI-H460 lung) | growth (HOP-92 NSCLC) | growth (NCI-H522 lung) | growth (A549/ATCC NSCLC) | growth (786-0 renal) | growth (COLO 205 colon)
C/C(=C(/c1ccc(O)cc1)c1ccc(OCCN2CCCCCC2)cc1)c1ccccc1 | 45.5% | 75.7% | 67% | 65.8% | 19.2% | 45% | 65.6% | 56.7% | 35.5% | -86.5% (active)
CN1CCN(c2nc(-c3csc(-c4ccncc4)n3)cc3ccccc23)CC1 | 71.8% | 98.1% | 82.1% | 85% | 78.2% | 15.3% | 55.7% | 71.1% | 65.7% | 39.6%
C/C(=N\NC(=O)CSc1nc2sc3c(c2c(=O)n1-c1ccccc1)CCC(C)C3)c1ccc(Cl)cc1 (stereo not given) | 28.2% | -1.29% (active) | 51.3% | 34.5% | 4.18% (active) | -1.5% (active) | 22.2% | 42.5% | 7.93% (active) | 26.5%
Cc1cc(F)cc(NS(=O)(=O)c2ccc(-c3cnc(C4CC4)o3)cc2)c1 | 19.8% | 53.8% | 46.9% | 34.2% | 13.8% | 35.6% | 8.89% (active) | 27.8% | 47% | 1.45% (active)
COc1ccccc1/C=C/C(=O)c1nnn(-c2ccc(C(=O)O)cc2)c1C | 87.6% | 94.7% | 92.1% | 110% | 96.1% | 101% | 82.4% | 90.3% | 93.2% | 110%
Cc1occc1-c1nc2s/c(=C\c3cn(-c4ccccc4)nc3-c3ccccc3)c(=O)n2n1 | 88.5% | 97.4% | 107% | 118% | 103% | 67.8% | 92.3% | 95.7% | 101% | 118%
Cc1ccc(-c2cc(-c3ccc(N(C)C)cc3)n3c(n2)nc2ccccc23)cc1 | 57.1% | 57% | 103% | 83.1% | 61.7% | 21.7% | 25.4% | 56.5% | 80.8% | 92.5%
O=C(NNc1nc2cc(F)cc(F)c2n2cccc12)c1ncccn1 | 11.2% | -2.14% (active) | 25.5% | 19.7% | 6% (active) | 61.2% | -2.87% (active) | 18.7% | 0.547% (active) | 16.9%
O=C(/C=C/c1cccc(O)c1)c1ccc(O)cc1 | 72% | 103% | 88.5% | 79.9% | 92.8% | 104% | 65.6% | 90.1% | 85% | 120%
c1ccc(-c2c(-c3ccccc3)[n+](Cc3ccc4ccccc4c3)c(-c3ccccc3)n2Cc2ccc3ccccc3c2)cc1 | -81% (active) | -66.8% (active) | -97% (active) | -66.9% (active) | -75.6% (active) | -89.8% (active) | -76.2% (active) | -74.3% (active) | -76.9% (active) | -57.8% (active)
CCn1c2ccc(/C=N/NS(=O)(=O)CCN(C)C)cc2c2cc(/C=N/NS(=O)(=O)CCN(C)C)ccc21 | 97.4% | 96.5% | 85.7% | 82.7% | 101% | 92.2% | 86.6% | 101% | 92% | 115%
O=C1C[C@@H](c2ccccc2)Oc2c(Cc3ccccc3O)c(O)c(Cc3cc(Cc4cc(Cc5ccccc5O)ccc4O)ccc3O)c(O)c21 | 94.7% | 86% | 110% | 97.4% | 104% | 78% | 107% | 101% | 100% | 111%
O=C(c1cccc(F)c1)n1ccc2cc(NC(=S)Nc3cccnc3)ccc21 | 100% | 112% | 99% | 106% | 98.6% | 123% | 87.1% | 98.7% | 80.5% | 115%
CCN(CC)CCN1C(=O)c2c(c3c4cccnc4[nH]c3c3ccc4ccccc4c23)C1=O | 60.3% | 79.4% | 76.7% | 38.4% | 13.8% | 91.9% | 65.4% | 60% | 60.9% | 72.1%
C=CCn1c(SCC(=O)Nc2cccc(C(=O)/C=C/c3ccc(Br)cc3)c2)nc2ccccc2c1=O | 85.1% | 94.1% | 86.6% | 96.8% | 94.9% | 78.4% | 75.3% | 86.4% | 97.7% | 111%
CC1CCc2c(sc3nc(SCC(=O)N/N=C/c4ccc(Cl)cc4)n(-c4ccccc4)c(=O)c23)C1 (stereo not given) | 90.7% | 91% | 98.1% | 78.4% | 107% | 107% | 93.6% | 101% | 96.5% | 135%
CCN1C(=O)N(CC)C2SC(N/N=C/c3ccc(F)cc3)=NC21 (stereo not given) | 29.6% | 48.1% | 55.2% | 33% | 4.72% (active) | -0.0922% (active) | -32.8% (active) | 26.4% | 30.3% | -49.1% (active)
COc1ccc(C2C(C#N)=C(N)Oc3c2sc2ccc(C)cc32)cc1 (stereo not given) | 43.7% | 34.9% | 71.8% | 30.1% | 15.2% | 72.1% | -34.3% (active) | 45.6% | 42% | 36.8%
Cc1csc(Nc2cccc(Nc3nc(C)cs3)c2)n1 | 58.4% | 85% | 96.2% | 98.8% | 76.5% | 52.2% | 73.3% | 88% | 94.5% | 87.2%
Cc1cc(O)c(=O)cc2c1C[C@H]1CC(C)(C)/C=C/C[C@]3(C)Oc4cc(=O)c(O)cc(C)c4C[C@H]3C[C@H](O)[C@@]1(C)O2 | -10.9% (active) | 14.7% | 16% | -12.4% (active) | 0.132% (active) | -16.1% (active) | -26.9% (active) | -0.223% (active) | -24.3% (active) | -10.3% (active)
CCNC(=NCCCN(C)C)N/C(N)=N/c1nc2ccccc2s1 | 98.7% | 92.7% | 91.5% | 82.4% | 104% | 58.1% | 99.2% | 89.8% | 84.6% | 78.7%
CCC(CC)n1c(=O)c(SC2=NC3C(NN2)N(CC)C(=O)N3CC)c(C(=O)O)c2ccccc21 (stereo not given) | 11.7% | 36.1% | 54.7% | 33.6% | 3.21% (active) | 21.7% | -45% (active) | 36.5% | 27.9% | -53.4% (active)
COc1cc(O)c2c(c1)/C=C/C[C@H](O)[C@H](O)C(=O)/C=C\C[C@H](C)OC2=O | -1.38% (active) | 40.6% | 64% | 51.1% | 23.2% | -15.4% (active) | -61.3% (active) | 58.6% | 24.7% | -5.15% (active)
CCOC(=O)C1=C(C)Nc2nc3ccccc3n2C1c1cccc(Br)c1 (stereo not given) | 86.7% | 102% | 97.6% | 74.3% | 89.2% | 99.3% | 37.1% | 80.7% | 93.5% | 81.6%
